This excerpt belongs to a sample that is enriched for hits.
VCAM1 pot: TNF alpha stimulated VCAM1 expression potentiation; HUVEC TNFa-stimulated VCAM-1 immunofluorescence, high-content imaging; scaled per plate to unstimulated/TNFa-only wells; activation, % at 2 µM; hit rate 0.19% among 93,000; AID 808;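 active means activation above the screen mean plus 3 SD, with well images confirming the hit on visual review, cut at about 28% in these data, passing the limit was not always enough; inconclusive means activation above that limit but images do not confirm it; inactive means activation not above that limit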;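 further: signal is the number of cytoplasmic VCAM-1 stained grains per positive cell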
VCAM1 pot conf: potentiators of TNFa-induced VCAM1 expression, confirmation, imaging, HUVEC, triplicate retest | shares compounds with VCAM1 pot | HUVEC TNFa-stimulated VCAM-1 immunofluorescence imaging | activation, % at 2 µM | 230 tested, under 10 active | AID 1034;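 active means activation above 30% in triplicate retests at 2 µM, then confirmed by visual review of the well images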;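 further: scaled per plate between unstimulated and TNFa-stimulated DMSO control wells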
* marks the source's active call; other numbers are inactive results; ? = inconclusive.

SMILES | VCAM1 pot | others
CCOC(=O)Cc1csc(NC(=O)CSc2nc(N)c3c(C)c(C)sc3n2)n1 | 32.6* | VCAM1 pot conf=-14.4
CCOc1ccc(-c2nc(C#N)c(NCC(C)C)o2)cc1 | 2.1
CCOc1ccccc1N(CC(=O)N1CCCCCC1)S(C)(=O)=O | 2.3
CCCc1nn(-c2ccccc2)c2c1C(c1cccs1)C(C#N)=C(N)O2 (stereo not drawn) | 8.4
COc1cccc(CN2CCN(c3ncccn3)CC2)c1 | -8.9
C=C(C)CSc1nc(C)c(Cc2ccccc2)c(=O)[nH]1 | -2.4
CCCn1c(SC(C)C(=O)O)nc2ccccc21 (stereo not drawn) | 5.2
CON1C(=O)CN(C(C)=O)C1c1ccc(Cl)cc1Cl (stereo not drawn) | -4.4
COc1cc(C(=O)COC(=O)CNC(=O)C2CCCCC2)cc(OC)c1OC | 3.7
COC(=O)c1c(NC(=O)Cc2ccccc2)sc(C)c1C | -0.3
COCCNC(=O)CN(C(=O)CCC(=O)Nc1cc(C)on1)c1ccccc1C | 4.1
CCCNc1nc(Nc2ccc(C)cc2)nc(N2CCCC2)n1 | -16.2
CCNc1nc(NCc2ccccc2)nc(Oc2ccc(=O)[nH]n2)n1 | -4.2
CCOC(=O)c1c(-c2cccs2)csc1NC(=O)CCCC(=O)O | 7.9
COc1ccnc(Oc2ccc3ccccc3c2)c1C#N | 19.8
O=C(COc1ccc2ccccc2c1)N1CCN(c2ccccc2O)CC1 | -17.4
CCOC(=O)c1ccccc1-c1csc(NS(=O)(=O)c2ccc(Cl)cc2)n1 | -10.2
O=C(O)CSc1nnc(Cn2cnc3ccccc32)n1CCc1ccccc1 | -1.0
O=C(CN1C(=O)c2cccnc2C1=O)c1ccccc1 | 7.8
Cc1cccc(Oc2ccc(C(=O)NC3CCSC3=O)cn2)c1C (stereo not drawn) | 12.4
COCc1nc2ccccc2n1CCCOc1ccccc1 | ? | VCAM1 pot conf=-15.5
O=C(CN1C(=O)NC2(CCCCCCC2)C1=O)NCc1ccc2c(c1)OCO2 | 51.2* | VCAM1 pot conf=-11.4
Cn1c(NC(=O)C2c3ccccc3Oc3ccccc32)cc(=O)n(C)c1=O | -93.6
CON/C=C(\C=Nc1ccc(Cl)cc1)c1ncc(C(F)(F)F)cc1Cl | 1.7
COCCn1c(=S)[nH]c2ncccc2c1=O | ? | VCAM1 pot conf=-13.8
SMILES | VCAM1 pot | others
O=C(c1ccccc1)c1cc[n+]([O-])cc1 | 62.5* | VCAM1 pot conf=-11.3
COc1ccc(C(C)(C)C)cc1S(=O)(=O)N1CCN(C)CC1 | -92.6
COc1cccc(C2CC(c3c(-c4ccccc4)c4cc(Cl)ccc4[nH]c3=O)=NN2S(C)(=O)=O)c1OC (stereo not drawn) | 3.9
Cc1ccc(NC(=O)c2ccco2)c(NC(=O)CN2C(=O)c3ccccc3C2=O)c1 | 5.4
COc1ccc(OC)c(/C=C/C(=O)c2ccc(Cl)cc2)c1 | -8.4
NC(=O)C1CCN(C(=O)CCSc2ccccc2)CC1 | 5.1
COc1ccc(NC(=O)CSc2nccc(C)n2)cc1 | 31.5
O=C(O)C1C2CCC(O2)C1C(=O)NCc1ccncc1 (stereo not drawn) | 0.7
CCCC1=C(C(=O)OCC)C(c2c(C)nn(-c3ccccc3)c2Cl)C(C#N)=C(N)O1 (stereo not drawn) | 43.6* | VCAM1 pot conf=-24.0
CC(C)Cn1cc(C(=O)NCCCOC(C)C)c2c3ccccc3n(C)c2c1=O | -8.6
COCc1cc(Sc2c(Cl)cccc2Cl)nc(-c2ccccc2)n1 | 7.5
Cc1cc(C(=O)CN2C(=O)c3ccccc3C2=O)c(C)n1C1CC1 | 128.6* | VCAM1 pot conf=-14.4
C1CCc2c(nnc3c2-c2nonc2CC3)C1 | 4.6
Cn1c(=O)c(C(=O)c2ccccc2)nc2ccccc21 | -7.1
CC(C)(C)C(=O)Nc1ccccc1N1CCN(C(=O)c2ccc(Cl)cc2)CC1 | -6.2
COc1ccccc1C(=O)Nc1ccc2c(c1)nc(CN1CCN(C(C)=O)CC1)n2C | -90.2
CCN1C(=O)/C(=C/C=C2/SCCN2C)SC1=S | 4.4
CCc1cc2c(=O)n(C(C)C(=O)OC3CCCCC3)cnc2s1 (stereo not drawn) | 12.6
CCN=C1SC(CC(=O)Nc2ccccc2)C(=O)N1CC (stereo not drawn) | -7.1
Cc1ccc(NC(=O)CC2COc3ccccc3O2)cc1 (stereo not drawn) | -1.3
Cc1cc(C)cc(C(=O)N2CCC(C(N)=O)CC2)c1 | -7.1
COc1cccc(C2CC(=O)NC3=C2C(=O)CCC3)c1 (stereo not drawn) | 6.6
CCOC(=O)CNC(=O)c1cn(CC(C)C)c(=O)c2cc(OC)c(OC)cc12 | 55.4* | VCAM1 pot conf=-12.9
CCCc1nnc(SCC(=O)O)n1/N=C/c1ccc2c(c1)OCO2 | -48.4
O=C(Nc1ccc(Cl)cn1)C1CCCN1S(=O)(=O)c1cccc2ccccc12 (stereo not drawn) | 31.2* | VCAM1 pot conf=-11.9
SMILES | VCAM1 pot | others
COc1cc(OC)c(C(=O)Nc2ccc(S(=O)(=O)Nc3ncccn3)cc2)cc1OC | -9.9
CC1CCCC(NC(=S)Nc2ccc(SC(F)F)cc2)C1C (stereo not drawn) | -3.4
CN(C)CC(C)(C)CNS(=O)(=O)c1ccc(Cl)c(Cl)c1 | 5.1
O=C(N/N=C/C(Cl)=C\c1ccccc1)c1cnccn1 | 62.9* | VCAM1 pot conf=-17.3
O=C(CSc1nnc(-c2ccccc2O)o1)N1CCc2ccccc2C1 | 32.1* | VCAM1 pot conf=-10.1
O=C(CC(=O)NN=C1CCCC1)NCCc1ccccc1 | -10.0
CN(C)S(=O)(=O)N(CC(=O)Nc1cccc(F)c1)c1ccccc1 | -4.4
O=C(Cn1c(=O)sc2ccccc21)Nc1ccc(S(=O)(=O)N2CCCCC2)cc1 | 12.2
c1nc(N2CCOCC2)c2sc3nc(N4CCOCC4)c4c(c3c2n1)CCCC4 | -8.1
COc1ccc(CCC(C)NC2C3CC4CC(C3)CC2C4)cc1 (stereo not drawn) | -1.4
N#CC1(C#N)C2=C(CCCC2)NC(c2ccccc2)C1(C#N)C#N (stereo not drawn) | -20.0
CCC(=O)Nc1sc2c(c1C(N)=O)CCC2 | 113.9* | VCAM1 pot conf=-8.2
CCCC(C)NC(=O)c1cc(Cl)ccc1OC (stereo not drawn) | 1.7
O=C(c1ccccc1)c1cc2ccccc2o1 | 0.5
COc1ccccc1C(=O)Nc1cccc(SC)c1 | 50.6* | VCAM1 pot conf=-4.0
COC(=O)c1nc2nc(C)cc(=O)n2[nH]1 | -7.4
CCOC(=O)c1cc(NC(=O)c2ccc(OC)cc2)c(=O)oc1-c1ccccc1 | 6.6
CCOC(=O)Cc1nnc(NC(=O)COc2ccc(OC)cc2)s1 | -0.9
CC(C)(C)c1ccc(OCC(=O)N2CCN(C=O)CC2)cc1 | 68.9* | VCAM1 pot conf=-9.1
O=C(Oc1ccc2ccc(OC(=O)N3CCOCC3)cc2c1)N1CCOCC1 | 2.7
COc1cccc(-c2cc(N)nn2C(=O)Nc2ccc(Cl)cc2)c1 | -8.4
O=C(Oc1ccc(Cl)c2cccnc12)N1CCCCCC1 | 5.2
Cc1cccc(C(=O)Nc2ccccc2C(=O)OCc2c(C)noc2C)c1 | -2.7
COc1ccc(NC(=O)CCC(=O)Nc2nnc(C(F)(F)F)s2)c(OC)c1 | -16.2
NC(=O)c1c(NC(=O)Cc2cccs2)sc2c1CCC2 | -92.5
SMILES | VCAM1 pot | others
Cc1cc(C)c2c(n1)sc1c(N3CCOCC3)ncnc12 | -60.8
CC1=CN2C(=NC(=O)CC2(C)C(=O)N(CC(=O)NC2CCCC2)c2ccccc2C)C=C1 (stereo not drawn) | -7.7
CCOC(=O)Cc1csc(NC(=O)CSc2nnnn2-c2ccc(C)cc2C)n1 | -2.9
O=Cc1cc2ccccc2nc1SCc1ccc(Cl)c(Cl)c1 | -72.2
CN(C)C(=O)Cn1c(SCC(=O)NC2CCCCC2)nc2ccccc21 | 1.2
COc1ccc([C@H]2[C@@H](C#N)[C@H](C#N)N3CCCN23)cc1 | 35.3
c1ccc(OCCOCCSc2ncccn2)cc1 | -6.9
CCn1nccc1C(=O)Nc1nccs1 | ? | VCAM1 pot conf=-13.0

Compound activity as filed in PubChem.
